Screening data from PubChem BioAssay.
The list is not random: actives were taken first. Their share in the collection is about 31%.
PLAP activator: activators of human placental alkaline phosphatase; P05187; purified PLAP enzyme, luminescent substrate read-out; stronger effect = higher value; activation fold at 20 µM; hit rate 1.2% among 96,000; AID 696; in the data active means activation fold above about 2
Target sequence (P05187 whole entry, looked up): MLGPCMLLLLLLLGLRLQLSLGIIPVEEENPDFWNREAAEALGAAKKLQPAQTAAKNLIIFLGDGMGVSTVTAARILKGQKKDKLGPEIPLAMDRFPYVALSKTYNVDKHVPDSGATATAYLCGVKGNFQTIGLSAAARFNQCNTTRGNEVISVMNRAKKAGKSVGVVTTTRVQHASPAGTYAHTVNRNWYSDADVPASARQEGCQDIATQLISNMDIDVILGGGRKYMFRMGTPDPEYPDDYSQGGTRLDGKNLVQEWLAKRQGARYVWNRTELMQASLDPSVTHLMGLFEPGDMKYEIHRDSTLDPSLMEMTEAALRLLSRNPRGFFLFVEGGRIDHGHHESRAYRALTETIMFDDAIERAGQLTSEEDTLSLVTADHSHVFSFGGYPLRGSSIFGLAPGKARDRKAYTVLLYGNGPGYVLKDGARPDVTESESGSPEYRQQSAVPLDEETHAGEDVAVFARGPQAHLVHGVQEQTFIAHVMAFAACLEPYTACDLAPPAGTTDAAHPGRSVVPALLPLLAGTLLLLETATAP
CYP2C19 inh: blocks human cytochrome P450 2C19; P33261; CYP2C19 Supersomes, luciferin-H EGE luminescence, 30 min; inhibition, % at 5 µM; hit rate 21% among 96,000; AID 778;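 active means CYP2C19 inhibition above a set limit at 5 µM in the primary screen, cut at about 50% in these data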
CYP2C19 activ: cytochrome P450 2C19 (human) activation; P33261; recombinant CYP2C19, luciferin-H EGE luminescence; stronger effect = higher value; 0 = fully inhibited enzyme, 1 = untreated enzyme; activation factor at 5 µM; 96,000 tested, under 10 active; AID 1025;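 active means activation factor of at least 2 at 5 µM in the primary screen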
CYP2C9 inhib: inhibitors of human CYP2C9; P11712; CYP2C9 Supersomes, luciferin-H conversion, luminescence; inhibition, % at 5 µM; hit rate 20% among 96,000; AID 777;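 active means blocking of liver enzyme CYP2C9 beyond about 50% at 5 µM, limit read from the data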
CYP2C9 act: increases human cytochrome P450 2C9 activity | recombinant CYP2C9, luciferin-H conversion, luminescence; stronger effect = higher value; factor 1 = untreated enzyme, 0 = blocked | P11712 | AID 1024 | hit rate 1.4% among 96,000 | activation factor at 5 µM;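 active means activation factor of 2 or more for CYP2C9 at a 5 µM dose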
Of the large screens only hits and unclear results are named; the others gave an inactive call.

Cc1nn(Cc2nc(-c3cccs3)no2)c(C)c1Br	CYP2C19 inh 75
CC(=O)Nc1nonc1-c1nc2ccccc2n1CC1CC1	none
Cc1ccc(C)c(NC(=S)NNC(=O)c2csc3c2CCCC3)c1	none
O=C(OCC(=O)N1CCN(C(=O)c2ccco2)CC1)c1ccccc1O	CYP2C9 inhib 72
O=C(CCC1N=C2c3ccccc3N=C(SCc3cccc(Cl)c3)N2C1=O)NCc1ccco1 (stereo unspecified)	CYP2C9 inhib 67
CCOC(=O)CC1=C(C(=O)OCC)C(c2cccnc2)C(C#N)=C(N)O1 (stereo unspecified)	CYP2C19 inh 56
CCCN(CCC)S(=O)(=O)c1ccc(NS(=O)(=O)c2ccc(F)cc2)cc1	CYP2C9 inhib 92
Cc1nc(NC(=O)c2ccccc2)sc1-c1csc(Nc2cccc(Cl)c2)n1	none
CCC(C)NC(=O)CC1Oc2ccc(C)cc2NC1=O (stereo unspecified)	none
O=C(COc1ccc(S(=O)(=O)NCc2ccccc2)cc1Cl)NCC1CCCO1 (stereo unspecified)	CYP2C9 inhib 78
Clc1nc(-c2n[nH]nc2Cl)n[nH]1	none
Cc1ccc(S(=O)(=O)N(CC(O)CN2CCCCC2)c2ccccc2)cc1 (stereo unspecified)	none
COc1ccc(NC(=O)CN(Cc2ccccc2)S(C)(=O)=O)c(OC)c1	none
Cn1ncc(C#N)c1NC(=O)c1cc(-c2ccccc2Cl)on1	none
O=C(CSc1nc2ccccc2[nH]1)Nc1ccccc1F	CYP2C19 inh 64, CYP2C9 inhib 84
Cc1ccc(C2C(C#N)=C(N)SC(N)=C2C#N)cc1	none
CCCCn1c(=O)c2ccccc2c2ccccc2c1=O	CYP2C19 inh 82.1, CYP2C9 inhib 72.3
CC(C)OC(=O)CCC(=O)Nc1nc2ccccc2s1	CYP2C19 inh 81, CYP2C9 inhib 66
O=c1c2nnn(Cc3ccc(Cl)cc3)c2ncn1Cc1ccc(F)cc1	none
Cc1ccc(NCc2nnc(SCC(=O)OC3CCCCC3)o2)c(C)c1	none
CCc1ccc(OCc2nnc(SCCN3CCOCC3)n2C)cc1	none
CCSc1nnc(NC(=O)CSc2c(Cl)cccc2Cl)s1	none
C#CCn1c(=NC(=O)c2cccs2)sc2cccc(OCC)c21	CYP2C9 inhib 68
O=C(COc1ncnc2scc(-c3ccc(F)cc3)c12)NCc1ccco1	none
O=C(Nc1cccc(Cl)c1)O/N=C\c1ccncc1	CYP2C19 inh 88.6, CYP2C9 inhib 89.9
CC(C(=O)O)N1C(=O)c2ccccc2C1=O (stereo unspecified)	none
CN(C)c1ccnc(-n2cccc2/C=N/OCc2ccccc2)c1C#N	CYP2C19 inh 95.8
C=CCOC(=O)C1=C(C)NC(=O)NC1c1ccc(OC(=O)c2ccco2)c(OC)c1 (stereo unspecified)	none
COc1ccc2oc(C(F)(F)C(F)(F)F)cc(=O)c2c1	none
COCCOC(=O)C1=C(C)NC2=C(C(=O)CCC2)C1c1ccc2c(c1)OCO2 (stereo unspecified)	CYP2C19 inh 83.5, CYP2C9 inhib 95.7
Cc1cc(Nc2cc(C)on2)n2ncnc2n1	none
O=C(Nc1cccc(S(=O)(=O)C(F)F)c1)c1ccc(Cl)c(S(=O)(=O)N2CCOCC2)c1	none
Cc1oc(/N=C/c2ccc(Cl)cc2Cl)c(C#N)c1C	CYP2C19 inh 71.4
CC(C)CCN(C)C1CCN(S(=O)(=O)c2cccc(C(F)(F)F)c2)CC1	CYP2C19 inh 52.1
C=CCN=C(NC#N)SCCc1ccccc1	CYP2C19 inh 93, CYP2C9 inhib 52
CC(C(=O)Nc1nc2ccccc2[nH]1)N1C(=O)C2CC=CCC2C1=O (stereo unspecified)	PLAP activator 2
O=C(CSc1nc2ccccc2c(=O)[nH]1)NCc1ccc(Cl)cc1	CYP2C9 inhib 51
CCc1ccc(C2CC(c3cccc(OC)c3)n3nc(N)nc3N2)cc1 (stereo unspecified)	none
COc1ccc(N(CC(=O)Nc2ccccc2SC)S(C)(=O)=O)cc1OC	none
CN(C)CCNC(=S)Nc1ccc(Cl)cc1	none
CCCCNS(=O)(=O)c1ccc2nc(SCC(=O)c3ccccc3OC)[nH]c2c1	PLAP activator 2.2, CYP2C19 inh 93.9, CYP2C9 inhib 93.9
CC(NC(=O)CCC1COc2ccccc2O1)c1ccccc1 (stereo unspecified)	CYP2C19 inh 51
O=C(c1cc2sccc2n1Cc1ccccc1)N1CCCc2ccccc21	CYP2C19 inh 88, CYP2C9 inhib 95
CC1=CC=CC2=NC(=O)CC(C)(C(=O)N(CC(=O)NC3CCCC3)c3ccccc3C)N12 (stereo unspecified)	none
CCc1ccc(N(C(C)=O)C2C=CS(=O)(=O)C2)cc1 (stereo unspecified)	none
COc1ccc(S(=O)(=O)N2CCC(C(=O)Nc3ccccc3C)CC2)c2cccnc12	CYP2C19 inh 63
CCOC(=O)c1c(NC(=O)CSc2nnc(CNC(=O)c3ccco3)n2C)sc2c1CCC2	CYP2C9 inhib 70
CN(Cc1ccccc1)C(=O)C1CCCN(Cc2ccc(Cl)cc2)C1 (stereo unspecified)	none
O=C(CSC1=NCCS1)Nc1ccccc1F	CYP2C19 inh 79
Cc1ccc(C)c2[nH]c(=O)c(CN(Cc3ccco3)C(=O)Nc3ccccc3)cc12	none
c1ccc(-c2ccccc2-c2nc(-c3cccnc3)no2)cc1	CYP2C19 inh 72.9, CYP2C9 inhib 95.9
N#Cc1ccc(-c2ccc3c(c2)OCO3)nc1SCC(=O)OCc1ccccc1	CYP2C9 inhib 92
COc1ccc2cc(CN(CC3COCCO3)S(=O)(=O)c3ccccc3)c(=O)[nH]c2c1 (stereo unspecified)	CYP2C9 inhib 85
CSc1ccc(NC(=O)CC(C)=O)cc1	none
CC(C)Sc1nnc(NC(=O)C2CC2)s1	none
Cc1c(NC(=O)CN2CC(C)OC(C)C2)c(=O)n(-c2ccccc2)n1C (stereo unspecified)	none
N#CC1=C(N)c2ccccc2CC12CCCCC2	CYP2C9 inhib 78.3
COc1ccc(-c2cc(CCCC(=O)N3CCN(c4ccc(OC)cc4)CC3)no2)cc1	CYP2C19 inh 70, CYP2C9 inhib 71
CCc1ccc2oc(=O)cc(CN3CCOCC3)c2c1	CYP2C19 inh 65
COc1cccc(C(=O)NN2C(=O)C3C4C=CC(O4)C3C2=O)c1 (stereo unspecified)	none
Cc1ccc(C(=O)Nc2ccccc2-c2ccccc2)cc1[N+](=O)[O-]	CYP2C9 inhib 50.1
CCOC(=O)c1c(NC(=O)CSc2ncn[nH]2)sc(C)c1C	PLAP activator 2, CYP2C19 inh 72.9, CYP2C9 inhib 85.3
COc1cccc(C2(CSc3nnc(-c4cc(OC)c(OC)c(OC)c4)o3)OCCO2)c1	CYP2C19 inh 84
COc1ccc(NC(=O)c2oc3ccccc3c2NC(=O)c2ccco2)cc1	CYP2C19 inh 60
Cc1cccc(Nc2nc(N)nc(CN3CCN(C)CC3)n2)c1	CYP2C9 inhib 96
